# From PubChem BioAssay
# Most compounds without a hit are left out; they make up all but 3.5% or so of the library.
# PPC-1+TRAIL kill: compounds killing PPC-1 cancer cells with TRAIL present, primary screen, TRAIL potentiator project, ATPLite luminescence, uHTS; PPC-1 cells + TRAIL, ATPLite viability luminescence; cell killing (% activity), % at 4 µM or 5 µM; 220,000 compounds, 0.41% hits; AID 1443, 2008;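 active = cell killing above 50% in the first pass at 4 µM, then a duplicate retest at 5 µM averaging 50% or more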;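 also: plate controls were cells with TRAIL plus DMSO for no effect and medium-only wells lacking cells for full effect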
# TWEAK-Fn14 inh: inhibitors of TWEAK-Fn14 signaling, primary screen, luciferase reporter cells, uHTS. TWEAK-stimulated Fn14 reporter cells, luciferase luminescence, 8 h. inhibition, % at 10 µM. 360,000 compounds, 2% hits; in the data active = inhibition above about 50%
# TRAIL sens C8: viability loss with TRAIL in NB7+C8 cells, primary screen, TRAIL sensitizer project, cell-based, ATPlite luminescence; 360,000 compounds, 1% hits; inhibition (viability loss, TRAIL sensitization), % at 10 µM;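 active = compounds causing at least 50% loss of cell viability in the single-dose screen, relative to plate controls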
# HSP90 inh: HSP90 inhibitors, primary screen, cell lysate, luminescence; Heat shock protein HSP 90 (rabbit reticulocyte lysate; luciferase refolding); Rabbit reticulocyte lysate, luciferase refolding luminescence, 3 h; inhibition, % at 5.6 µM; 290,000 compounds, 0.91% hits; AID 1789, 2009;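 active = inhibition above the screen-wide mean plus 3 SD, computed separately per campaign, cut at about 16% in these data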;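 also: 0% = DMSO wells and 100% = 60 µM geldanamycin wells; inhibitors lower the luminescence because luciferase stays unfolded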
# Platelet DG rel: inhibitors of platelet dense granule secretion, primary screen, cell-based, MLPCN, human platelets; human platelet-rich plasma, SFLLRN dense granule ATP release, luminescence; inhibition, %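 (compounds screened at 7.5 µM in platelet-rich plasma)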; 300,000 compounds, 0.22% hits;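 active = mean replicate score, as percent of positive control, at or above 50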
# TROY signal inh: inhibitors of TROY-driven NF-kB signaling, primary screen, Q293 LMP1-TROYcd cells, NF-kB luciferase, uHTS; inhibition, % at 10 µM; Q293 LMP1-TROYcd NF-kB luciferase reporter, 4 h; 360,000 compounds, 0.98% hits;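 active = compounds whose plate-normalised and pattern-corrected inhibition of the luciferase reporter signal at the single screening dose is 50% or more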
# * = called active by the depositor; / = no result given.
SMILES,PPC-1+TRAIL kill,TWEAK-Fn14 inh,TRAIL sens C8,HSP90 inh,Platelet DG rel,TROY signal inh
N#CC(C#N)=NNc1ccc(S(=O)(=O)N2CCCC2)cc1,27,51*,-5,-2,1,55*
O=C(NC(Cc1c[nH]c2ccccc12)C(=O)O)c1cccc(S(=O)(=O)N2CCCCC2)c1 (centres undefined),/,-10,-12,/,/,-4
CCSc1ncnc2c1oc1ccccc12,-12,-6,-14,3,2,-45
CCCn1c(C)cc(C(=O)CSc2nc3ccccc3c(=O)n2Cc2ccco2)c1C,-8,59*,0,0,1,48
O=C(NCc1ccc2c(c1)OCO2)C1CCC(CNS(=O)(=O)c2ccccc2)CC1 (centres undefined),26,4,7,2,61*,-5
COc1ccccc1N1CCN(C(=O)Cn2c(=O)oc3cc(S(=O)(=O)N4CCCC4)ccc32)CC1,/,-1,-12,0,17,1
OCC1OC(n2cnc3c(NC4CCCCC4)ncnc32)C(O)C1O (centres undefined),3,-54,-10,-2,42,-19
CC(=O)C1=C(C)NC(SCC(=O)c2ccc(C)cc2)=C(C#N)C1c1ccco1 (centres undefined),26,/,/,3,4,/
CSc1ccc(Cl)c(C(=O)Nc2ccc(Cl)cn2)c1,14,-3,18,3,-4,-9
CNC(=O)COc1coc(CN2CCN(c3ccccc3OC)CC2)cc1=O,/,8,-18,-1,2,10
O=C1NC[C@H](Cc2ccccc2)N(CC2CCN(CCC34CC5CC(CC(C5)C3)C4)CC2)C1=O,/,-3,2,/,/,0
COC(=O)[C@@]12C[C@@H](CC(=O)NCCC(C)C)C(=O)N(Cc3ccccc3)C1=CCC(C)(C)C2,/,/,10,/,/,/
COc1cccc(-c2cnc(C(O)c3ccc(Cl)c(Cl)c3)[nH]2)c1 (centres undefined),/,6,-20,/,/,-10
CC(=O)c1cccc(NC(=O)C2=CN3CCS(=O)(=O)N=C3C=C2)c1,/,13,-1,/,/,3
COC(=O)CSc1[nH]c2ccc(F)cc2c1[N+](=O)[O-],-12,-9,-16,1,3,4
O=C(CSc1nc(=O)n(CCCN2CCOCC2)c2c1CCCC2)Nc1ccc(Cl)cc1,/,-8,10,/,0,7
Cc1ccc(Cc2cnc(NC(=O)c3cccs3)s2)cc1,15,18,25,4,1,-5
Cc1cc(/C=N/NC(=O)c2cccc(N(C)C)c2)c(C)n1-c1cc(C(=O)O)cc(C(=O)O)c1,2,-32,-3,5,1,-42
CCOC(=O)Cc1csc(NC(=O)/C=C\c2ccccc2Cl)n1,35,14,42,-1,4,5
CCOC(=O)c1ccc(N2C(=O)CC(Sc3nnc(C)s3)C2=O)cc1 (centres undefined),6,69*,-18,6,1,/
CC(=O)N1CCN(c2nnc(-c3ccc(C)cc3)c3ccccc23)CC1,/,1,-4,-4,5,52*
CC1(C(=O)Nc2cccc(Oc3ccccc3)c2)CCN1C1Cc2ccccc2C1 (centres undefined),/,-20,17,/,/,11
CCCC(=O)N1CCCC(c2cc(C(=O)Nc3ccccc3)no2)C1 (centres undefined),/,95*,52*,/,/,83*
O=C(N/N=C/c1cc(Br)ccc1O)C(c1ccncc1)N1CCOCC1 (centres undefined),19,-8,53*,-4,-10,26
CC1CNC(=S)N(c2ccc(F)cc2)C1=O (centres undefined),/,7,-4,/,/,-9
SMILES,PPC-1+TRAIL kill,TWEAK-Fn14 inh,TRAIL sens C8,HSP90 inh,Platelet DG rel,TROY signal inh
O=C(O)C1C2CCC(C2)C1C(=O)N1CCCC1 (centres undefined),/,9,-4,-1,14,-7
Fc1ccccc1C1CC(c2ccco2)=Nc2ccccc2S1 (centres undefined),7,53*,-45,13,3,43
NC(=O)COc1ccccc1C1=NO[C@@](CC(=O)O)(C(=O)Nc2ccc3c(c2)OCCO3)C1,/,-1,-10,-9,-10,7
COC(=O)c1ccc(N=C2SCC(=O)N2C)cc1,/,-12,16,-4,-6,-5
C#CCCc1ccccc1/C=[N+](/C)[O-],/,51*,-8,/,/,43
O=C(Nc1ccc(Cl)c(Cl)c1)c1ccccc1,/,19,11,/,/,-48
Cn1nnnc1Sc1ncnc2scc(-c3ccc(C#N)cc3)c12,/,83*,10,/,/,46
O=C(NC1CCCCC1)C(c1cccs1)N(C(=O)Cc1c[nH]c2ccccc12)c1ccc(F)cc1 (centres undefined),29,34,17,0,4,24
Cc1onc(-c2ccccc2)c1C(=O)Nc1ccc(S(=O)(=O)N2CCOCC2)cc1,/,-10,14,2,-12,9
c1cncc(CNc2ncnc3ccc(-c4ccoc4)cc23)c1,/,84*,17,/,/,47
COc1cccc(C(=O)Nc2nc(-c3ccc(S(=O)(=O)N4CCOCC4)cc3)cs2)c1,24,70*,31,1,-6,64*
O=c1[nH]c(C2CCN(S(=O)(=O)c3ccccc3C(F)(F)F)CC2)nc2c1nnn2Cc1ccccc1,/,-41,2,4,-4,51*
COc1ccc(-c2nc3c(C)cc(Br)cn3c2CC2CCCCC2)cc1OC,/,2,5,/,/,-15
COc1ccc(-n2c(C)c([N+](=O)[O-])c3ccc(O)c(CN(C)C)c32)cc1,36,80*,25,2,4,/
CCN(CC)S(=O)(=O)c1ccc(Cl)c(C(=O)Nc2cc(C)nn2-c2ccccc2)c1,51*,-28,20,1,-7,-2
COc1ccc2cc(CCOC3CCCCO3)ncc2c1 (centres undefined),/,60*,3,/,/,9
CCc1ccc(C(=O)COC(=O)CNC(=O)c2ccco2)cc1,18,11,16,2,51*,/
O=C(CSc1nnc(C2CCCCC2)o1)Nc1ccccc1Cl,/,-35,16,-3,3,-54
Cc1ccccc1CC1SC(N=C(N)N)=NC1=O (centres undefined),/,9,-3,1,-3,-14
Cc1cc(C)c(O)c(-c2n[nH]c3c2C(c2cccc(O)c2)N(Cc2ccco2)C3=O)c1 (centres undefined),3,17,-2,4,-21,60*
O=[N+]([O-])c1ccc2nc(-c3ccc(OC(F)F)cc3)cn2c1,-22,31,27,17*,3,-30
O=C(Cc1cccc2ccccc12)NN=Cc1ccc2c(c1)CCC2,/,-59,6,/,/,-21
CC(C)(C)c1ccc(C(=O)O/N=C(\N)Cc2cccs2)cc1,/,-153,94*,/,/,-26
